This note sets out measurements from PubChem BioAssay (NCI).

Each structure is given as a SMILES string. The panel holds about 83,000 compounds, 20% with a hit somewhere; the sample as a whole holds those more often.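 In brief: 96-well plates, 48 h treatment, single concentration, percent growth endpoint.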 A number with no mark means an inactive call. Calls of active or inactive are those of the source. The calls were made as follows: active = growth percent below 10; inactive = the rest.

Test systems include NCI-H23 lung; NCI-H226 lung; NCI-H322M lung; NCI-H460 lung; HOP-92 NSCLC; NCI-H522 lung; A549/ATCC NSCLC; 786-0 renal; COLO 205 colon; DU-145 prostate; K-562 leukemia; MALME-3M melanoma; MDA-MB-231 breast; RXF 393 renal; SF-268 CNS; SF-295 CNS; SF-539 CNS; UACC-257 melanoma; M14 melanoma; HOP-62 NSCLC.
Test in all cases: NCI-60 one-dose screen, 48 h (100 = growth as untreated, 0 = no growth, -100 = all killed)
Holding throughout (details): 10 µM unless noted

For the compound `OC1CCC(Cn2c(C(F)(F)F)cc3c(Cl)ncnc32)CC1` (stereo not drawn), the growth in the assay with NCI-H23 lung was -26% (active); in the assay on NCI-H226 lung, 64.4%; in the assay on NCI-H322M lung, -13.9% (active); in the assay on NCI-H460 lung, -43.6% (active); in the assay on HOP-92 NSCLC it was 78.2%; with NCI-H522 lung, -81.3% (active). Besides, the growth in the assay with A549/ATCC NSCLC was 94%; in the assay with 786-0 renal, 92.7%; in the assay with COLO 205 colon it was 60.2%; with DU-145 prostate, 10.5%; in the assay with K-562 leukemia it was -3.95% (active); in the assay with MALME-3M melanoma, 79.3%. In addition, the growth was 2.76% (active) in the assay on MDA-MB-231 breast; 63.1% with RXF 393 renal; -36.4% (active) in the assay with SF-268 CNS; 75.6% in the assay with SF-295 CNS; 75.6% with SF-539 CNS; 9.12% (active) in the assay on UACC-257 melanoma. Besides, the growth in the assay with M14 melanoma was -44.1% (active).

`CN1C(=O)C(O)(CC(=O)c2cc3ccccc3oc2=O)c2ccccc21` (stereo not drawn): the growth was 93.3% in the assay with NCI-H23 lung; 81% with NCI-H226 lung; 103% with NCI-H322M lung; 114% in the assay on NCI-H460 lung; 110% in the assay on HOP-92 NSCLC; 92.7% in the assay with NCI-H522 lung. Besides, the growth with A549/ATCC NSCLC is 111%; in the assay with 786-0 renal, 105%; with COLO 205 colon it was 114%; in the assay on DU-145 prostate, 137%; in the assay with K-562 leukemia it was 72.7%; in the assay on MALME-3M melanoma it was 94.7%. For the same compound, the growth in the assay on MDA-MB-231 breast is 91.8%; in the assay with RXF 393 renal, 122%; in the assay with SF-268 CNS, 98.8%; in the assay with SF-295 CNS, 96.3%; in the assay on SF-539 CNS, 93.3%; with UACC-257 melanoma it was 109%. The growth in the assay on M14 melanoma was 94.2%.

Take `COc1ccc(NC(=O)CSc2nnc(-c3ccc(-c4nc5ccccc5[nH]4)cc3)o2)cc1`: the growth with NCI-H23 lung was 11.9%; with NCI-H226 lung, 20.3%; in the assay with NCI-H322M lung, 74.3%; in the assay on NCI-H460 lung, 0.884% (active); in the assay on HOP-92 NSCLC, 10.8%; in the assay on NCI-H522 lung, 0.861% (active). The growth with A549/ATCC NSCLC is 6.46% (active); in the assay on 786-0 renal it was -33.8% (active); in the assay on COLO 205 colon it was 49.2%; in the assay on DU-145 prostate it was 5.8% (active); in the assay with K-562 leukemia it was 22.2%; in the assay on MALME-3M melanoma it was 10.2%. In addition, the growth in the assay on MDA-MB-231 breast is 19.2%; in the assay with RXF 393 renal, -54.4% (active); in the assay with SF-268 CNS, 49.6%; in the assay on SF-295 CNS, 74.8%; in the assay on SF-539 CNS it was -86.6% (active); with UACC-257 melanoma, 36.4%. The growth with M14 melanoma is 1.64% (active).

As to `N#CC1=C(c2cccs2)Nc2c(c(-c3ccccc3)nn2-c2ccccc2)C12C(=O)Nc1ccccc12` (stereo not drawn), the growth in the assay with NCI-H23 lung is 13.6%; with NCI-H226 lung, 12.8%; with NCI-H322M lung, 80.1%; in the assay on HOP-62 NSCLC, -20% (active); in the assay with NCI-H460 lung, 5.58% (active); with HOP-92 NSCLC, -13.1% (active). For the same compound, the growth in the assay with 786-0 renal was 1.25% (active); in the assay with COLO 205 colon, 55.9%; in the assay with DU-145 prostate, 33.5%; with K-562 leukemia it was 9.66% (active); with MALME-3M melanoma, 26.9%; with MDA-MB-231 breast, 34.2%. In addition, the growth in the assay with RXF 393 renal is -13.4% (active); in the assay on SF-268 CNS, 54.3%; in the assay with SF-295 CNS, 40.3%; with SF-539 CNS, -45.2% (active); in the assay with UACC-257 melanoma, 88%.

With `N#CC1=C(c2ccco2)Nc2c(c(-c3ccccc3)nn2-c2ccccc2)C12C(=O)Nc1ccc(Br)cc12` (stereo not drawn), the growth with NCI-H23 lung is 70.6%; in the assay on NCI-H226 lung, 67.2%; with NCI-H322M lung, 86.9%; in the assay on NCI-H460 lung, 1.16% (active); with HOP-92 NSCLC it was 52.4%; in the assay with NCI-H522 lung, 31.8%. For the same compound, the growth in the assay on 786-0 renal is 43.4%; with COLO 205 colon it was 86.9%; in the assay with DU-145 prostate, 70.5%; in the assay with K-562 leukemia it was 21.2%; in the assay on MALME-3M melanoma it was 90.7%; in the assay on MDA-MB-231 breast, 33.2%. Besides, the growth in the assay on RXF 393 renal is 70.2%; in the assay on SF-268 CNS it was 49.1%; in the assay with SF-295 CNS, 72.5%; in the assay on SF-539 CNS, -33% (active); with UACC-257 melanoma, 73.1%.

Consider `CC1=C(C(=O)OCc2ccccc2)C(c2cccc3ccccc23)n2c(nc3ccccc32)N1` (stereo not drawn), for which the growth in the assay with NCI-H23 lung was 46.4%; in the assay on NCI-H226 lung it was 19.4%; in the assay with NCI-H322M lung, 36.6%; in the assay on NCI-H460 lung, 9.99% (active); with HOP-92 NSCLC it was 64.6%; in the assay with NCI-H522 lung it was -42.2% (active). Further, the growth with A549/ATCC NSCLC was 33.9%; in the assay on 786-0 renal, 30.3%; in the assay on COLO 205 colon it was 13.9%; in the assay on DU-145 prostate it was 28.9%; in the assay on K-562 leukemia, 11.7%; in the assay on MALME-3M melanoma, 16.8%. Further, the growth in the assay with MDA-MB-231 breast was 37.9%; in the assay on RXF 393 renal it was 0.534% (active); in the assay with SF-268 CNS it was 44.9%; with SF-295 CNS, 10.5%; in the assay with SF-539 CNS, 11.8%; with UACC-257 melanoma, 40.7%. For the same compound, the growth with M14 melanoma was 23.9%.

`COC(=O)c1cccc(Oc2ccc(NC(=O)Nc3cc(C(F)(F)F)ccc3F)cc2)c1`: the growth was 69.3% in the assay on NCI-H23 lung; 57.5% in the assay on NCI-H226 lung; 91.1% in the assay on NCI-H322M lung; 30.6% with NCI-H460 lung; 40.7% with HOP-92 NSCLC; 49.8% in the assay on NCI-H522 lung. For the same compound, the growth was 47% in the assay on A549/ATCC NSCLC; 47.3% in the assay on 786-0 renal; 88.2% with COLO 205 colon; 78.8% in the assay on DU-145 prostate; 59.5% with K-562 leukemia; 77.7% in the assay on MALME-3M melanoma. Further, the growth was 40% in the assay on MDA-MB-231 breast; 41.4% in the assay with RXF 393 renal; 50.2% with SF-268 CNS; 58.8% in the assay with SF-295 CNS; 34.1% with SF-539 CNS; 90.8% in the assay on UACC-257 melanoma. The growth in the assay on M14 melanoma is 84.9%.

Take `Oc1cncc(-c2ccc3ncnc(N4CCc5cc(F)c(Cl)cc54)c3c2)c1`: the growth in the assay with NCI-H23 lung is 47.8%; in the assay on NCI-H226 lung it was 42.2%; in the assay with NCI-H322M lung, 54.4%; with NCI-H460 lung, 39.2%; with HOP-92 NSCLC, 40.9%; in the assay on NCI-H522 lung, 68.4%. The growth in the assay on A549/ATCC NSCLC is 40.4%; in the assay on 786-0 renal it was 35.4%; in the assay with COLO 205 colon it was 77%; in the assay with DU-145 prostate it was 49%; with K-562 leukemia, 65%; in the assay with MALME-3M melanoma, 70.8%. The growth in the assay with MDA-MB-231 breast is 46.5%; in the assay with RXF 393 renal it was 46.4%; with SF-268 CNS, 45.1%; with SF-295 CNS it was 57.6%; with SF-539 CNS, 56%; with UACC-257 melanoma, 90.9%. The growth in the assay on M14 melanoma is 78%.
